# Measured values published in ChEMBL document CHEMBL3988442, “University of Dundee, Small-Polar-MMV Screening Library” (2021).
# The campaign covered roughly 69,000 compounds. About 1,000 (1.4%) showed an effect of 50% or more. Many of the other results were omitted from the sample, so strong results are more common in it than they were.
# System: Leishmania donovani
# Assay: Leishmania intramacrophage assay
# Assay type: functional, organism-based
# Design: scale not given: in the data most compounds retested in dose-response had high values
structure (smiles),measurement,setting,value
O=C(O)C(F)(F)F.c1ccc(NC[C@@H]2CCC[C@@H]3CN(Cc4cccnc4)C[C@@H]32)nc1,Percent Effect,"30.3 µM, […]",38.85%
CN(C)c1nccc(N2CCO[C@H]3CN(Cc4ccco4)C[C@H]32)n1,Percent Effect,"30.3 µM, […]",57.89%
Cn1nc(CN2CCCCC(N)C2)c2c(Cl)cccc21 (stereo not given),Percent Effect,"30.3 µM, […]",74.89%
CNC(C)Cc1ccccc1Sc1ccc(O)cc1.Cl (stereo not given),Percent Effect,"30.3 µM, […]",66.06%
O=C(C1CCOC1)N1CCC2(CCNCC2)C1 (stereo not given),Percent Effect,"30.3 µM, […]",11.74%
CC(C)CCN1C[C@@H]2OCCN(c3ncc(F)cn3)[C@@H]2C1.O=C(O)C(F)(F)F,Percent Effect,"30.3 µM, […]",-5.572%
Cc1cc(CN2CC[C@@H]3O[C@@H](c4nnc(C)o4)C[C@H]3C2)no1,Percent Effect,"30.3 µM, […]",55.35%
Cl.Cl.NCC1[C@H]2CN(CCc3ccccc3)C[C@@H]12 (stereo not given in full),Percent Effect,"30 µM, 30.03 µM",31.54%
CN1CC[C@@H]2OC[C@H](C(=O)N(C)Cc3ccccn3)C[C@@H]2C1.O=C(O)C(F)(F)F.O=C(O)C(F)(F)F,Percent Effect,"30.3 µM, […]",55.09%
CCN1C[C@H]2[C@@H](C1)N(S(=O)(=O)c1cccnc1)CC[C@H]2OC.O=C(O)C(F)(F)F.O=C(O)C(F)(F)F,Percent Effect,"30 µM, 30.03 µM",-25.11%
Cl.Cl.c1cncc(COC[C@@H]2CCC[C@@]23CNCCO3)c1,Percent Effect,"30.3 µM, […]",73.99%
Cc1cccc(NC(=O)N2CCC(CO)(Nc3ccccc3)CC2)c1,Percent Effect,"30.3 µM, […]",33.34%
COCC(=O)N1CCC2(CCN(Cc3cccnc3)C2)CC1.O=C(O)C(F)(F)F.O=C(O)C(F)(F)F,Percent Effect,"30.3 µM, […]",22.03%
Cc1noc(C)c1CN1C[C@@H]2CC(F)(F)C[C@@H]2C1.O=C(O)C(F)(F)F,Percent Effect,"30.3 µM, […]",4.682%
Cc1ccc(N2CCO[C@H]3CN(Cc4ccccn4)C[C@H]32)nn1.O=C(O)C(F)(F)F.O=C(O)C(F)(F)F.O=C(O)C(F)(F)F,Percent Effect,"30.3 µM, […]",63.6%
Cc1noc([C@@H]2C[C@H]3OCC[C@H]3N(C(C)C)C2)n1.O=C(O)C(F)(F)F,Percent Effect,"30.3 µM, […]",-1.476%
Cc1ccc(CN2CCC3(CC2)C(=O)Nc2ccccc23)s1.O=C(O)C(F)(F)F,Percent Effect,"30.3 µM, […]",7.529%
Cc1ccc(N2CCO[C@H]3CN(Cc4ccncc4)C[C@H]32)nn1.O=C(O)C(F)(F)F.O=C(O)C(F)(F)F.O=C(O)C(F)(F)F,Percent Effect,"30 µM, 30.03 µM",16.14%
NCC1[C@H]2CN(Cc3cccc(Cl)c3)C[C@@H]12 (stereo not given in full),Percent Effect,"30.3 µM, […]",88.17%
O=C(O)C(F)(F)F.O=C(O)C(F)(F)F.c1ccc(CO[C@@H]2CN(Cc3nccs3)[C@@H]3COC[C@@H]32)nc1,Percent Effect,"30.3 µM, […]",56.79%
CC(C)NC(=O)c1ccc2c(c1)C1(CCN(C)CC1)C(=O)N2.O=C(O)C(F)(F)F,Percent Effect,"30.3 µM, […]",1.546%
O=C(O)C(F)(F)F.O=C(O)C(F)(F)F.O=C(O)C(F)(F)F.c1ccc(CO[C@@H]2CN(Cc3cccnc3)[C@@H]3COC[C@@H]32)nc1,Percent Effect,"30.3 µM, […]",-0.4082%
CC(N)Cc1ccccc1Sc1ccc(O)cc1.CC(N)Cc1ccccc1Sc1ccc(O)cc1.O=C(O)C(=O)O (stereo not given),Percent Effect,"30.3 µM, […]",78.04%
CN1CCCCC1c1cncc(Cl)n1.Cl (stereo not given),Percent Effect,"30.3 µM, […]",9.533%
COCCN1C[C@@H]2COC[C@@H](CC(=O)NCc3cccnc3)[C@@H]2C1.O=C(O)C(F)(F)F.O=C(O)C(F)(F)F,Percent Effect,"30.3 µM, […]",44.79%
CNC(=O)CN1CCC12CCN(C(=O)Cc1ccccc1)C2.O=C(O)C(F)(F)F (stereo not given),Percent Effect,"30.3 µM, […]",9.106%
CC(=O)Nc1cccc(-c2ccccc2CCN)c1,Percent Effect,"30.3 µM, […]",-35.33%
COc1ccnc(N2C[C@@H]3CC[C@H](C2)N(CC2CC2)C3)n1,Percent Effect,"30.3 µM, […]",37.63%
Cc1ccc(C(=O)N2C[C@H](N3CCOCC3)[C@@H]3OCCC[C@@H]32)cn1.O=C(O)C(F)(F)F.O=C(O)C(F)(F)F,Percent Effect,"30.3 µM, […]",2.104%
CN(C)c1nccc(N2CCO[C@H]3CN(Cc4ccsc4)C[C@H]32)n1.O=C(O)C(F)(F)F,Percent Effect,"30 µM, 30.03 µM",28.84%
Cc1ncc2c(c1-c1noc(-c3cscn3)n1)CCNC2,Percent Effect,"30.3 µM, […]",-9.596%
CCN1CCC2(CC1)C(=O)Nc1ccc(C(=O)NC)cc12.O=C(O)C(F)(F)F,Percent Effect,"30.3 µM, […]",1.318%
Cc1cccc(CN2C[C@H](OCc3ccccn3)[C@H]3COC[C@H]32)n1.O=C(O)C(F)(F)F.O=C(O)C(F)(F)F,Percent Effect,"30.3 µM, […]",10.8%
O=C(C[C@@H]1COC[C@H]2CN(CC3CC3)C[C@@H]12)NCc1cccnc1.O=C(O)C(F)(F)F.O=C(O)C(F)(F)F,Percent Effect,"30.3 µM, […]",54.71%
CCCN1CC[C@@H]2OC[C@H](C(=O)Nc3cccnc3)C[C@@H]2C1.O=C(O)C(F)(F)F.O=C(O)C(F)(F)F,Percent Effect,"30.3 µM, […]",21.37%
O=C(O)C(F)(F)F.O=C(O)C(F)(F)F.c1cncc(OC[C@]23COC[C@H]2CN(C2CCC2)C3)c1,Percent Effect,"30.3 µM, […]",24.17%
CN(C)C[C@H]1C[C@@H]2CN(Cc3ccco3)C[C@@H]2O1.O=C(O)C(F)(F)F.O=C(O)C(F)(F)F,Percent Effect,"30.3 µM, […]",-9.327%
Cc1cc(CN2CC[C@H]3C[C@@H](c4nccs4)O[C@@H]3C2)no1,Percent Effect,"30.3 µM, […]",12.1%
Cc1cccc(CN2CCN3C[C@H](Oc4cncnc4)C[C@H]3C2)n1.O=C(O)C(F)(F)F.O=C(O)C(F)(F)F,Percent Effect,"30.3 µM, […]",42.71%
CC(C)N(C)Cc1cncc2c1CCN(Cc1ccoc1)C2.Cl.Cl.Cl,Percent Effect,"30.3 µM, […]",28.71%
CN1[C@H]2CC[C@@H]1CN(c1cc(Sc3cccs3)nc(N)n1)CC2,Percent Effect,"30.3 µM, […]",2.015%
Cc1cc(CN2C[C@@H]3COC[C@]3(CN(C)C)C2)no1.O=C(O)C(F)(F)F.O=C(O)C(F)(F)F,Percent Effect,"30 µM, 30.03 µM",-27.07%
Cc1cc(CN2C[C@@H]3COC[C@]3(CNC(=O)c3ccno3)C2)no1,Percent Effect,"30 µM, 30.03 µM",11.65%
Cc1cccc(CN2C(=O)C[C@H]3[C@@H]2CCN3Cc2nccs2)n1.O=C(O)C(F)(F)F.O=C(O)C(F)(F)F,Percent Effect,"30.3 µM, […]",2.484%
Fc1cnc(N2CCCC3(CN(Cc4cccs4)CCO3)C2)nc1.O=C(O)C(F)(F)F (stereo not given),Percent Effect,"30.3 µM, […]",-13.69%
CC[C@H](C)[C@@H](CO)NC(C)Cc1ccccc1F (stereo not given in full),Percent Effect,"30.3 µM, […]",2.411%
O=C(C[C@@H]1COC[C@H]2CN(Cc3cccnc3)C[C@@H]12)N1CCCC1.O=C(O)C(F)(F)F.O=C(O)C(F)(F)F,Percent Effect,"30.3 µM, […]",-30.89%
CN1C(=O)C2(CCN(CC3CC3)CC2)c2ccccc21.O=C(O)C(F)(F)F,Percent Effect,"30 µM, 30.03 µM",16.21%
CN(C)[C@@H]1CCN(C(=O)Cc2ccc(F)cc2)[C@H]1Cc1ccncc1.O=C(O)C(F)(F)F.O=C(O)C(F)(F)F,Percent Effect,"30.3 µM, […]",29.68%
Cc1cccc(CN2CC[C@@H]3[C@@H]2CCN3C(=O)c2ccoc2C)n1.O=C(O)C(F)(F)F.O=C(O)C(F)(F)F,Percent Effect,"30.3 µM, […]",32.03%
Cc1[nH]c(C2(N)CCCCC2)nc(=O)c1C.Cl,Percent Effect,"30.3 µM, […]",27.19%
Cc1cnc(C(=O)N2C[C@H]3CN(Cc4cccnc4)C[C@H]3C2)cn1.O=C(O)C(F)(F)F.O=C(O)C(F)(F)F,Percent Effect,"30.3 µM, […]",19.7%
Cc1noc(C)c1CN1C[C@@H]2C[C@H](C(=O)NCC3CC3)N(C)[C@@H]2C1.O=C(O)C(F)(F)F.O=C(O)C(F)(F)F,Percent Effect,"30.3 µM, […]",-4.016%
CCN1CC2(CC1=O)CN(Cc1ccccn1)CCN(C(C)=O)C2.O=C(O)C(F)(F)F.O=C(O)C(F)(F)F (stereo not given),Percent Effect,"30.3 µM, […]",0.8966%
O=C(O)C(F)(F)F.O=C(O)C(F)(F)F.c1ccc(CN2CC[C@H]3CO[C@H](CNc4ncccn4)[C@H]3C2)cc1,Percent Effect,"30.3 µM, […]",8.127%
CN(C)C(=O)CN1CC[C@@H]2O[C@@H](COCc3cccnc3)CC[C@@H]21.O=C(O)C(F)(F)F.O=C(O)C(F)(F)F,Percent Effect,"30.3 µM, […]",38.61%
O=C(O)C(F)(F)F.O=C(O)C(F)(F)F.c1cncc(COC[C@H]2CC[C@H]3[C@H](CCN3Cc3cccs3)O2)c1,Percent Effect,"30 µM, 30.03 µM",31.53%
O=C(O)C(F)(F)F.O=C(O)C(F)(F)F.c1cncc(COC[C@H]2CC[C@H]3[C@H](CCN3Cc3nccs3)O2)c1,Percent Effect,"30.3 µM, […]",98.87%
COc1cc(CNC(C)Cn2cccn2)cc(Cl)c1OC.Cl (stereo not given),Percent Effect,30 µM,29.92%
Cc1cc(CN2C[C@@H]3COC[C@]3(CNC(=O)c3ccsc3)C2)no1.O=C(O)C(F)(F)F,Percent Effect,"30.3 µM, […]",18.56%
Cn1cc(N2CCC3(CCN(Cc4cccnc4)C3)C2=O)cn1.O=C(O)C(F)(F)F.O=C(O)C(F)(F)F (stereo not given),Percent Effect,"30 µM, 30.03 µM",-14.07%
Cn1cc(CN2CCC3(CCCN3Cc3cccnc3)CC2)cn1.O=C(O)C(F)(F)F.O=C(O)C(F)(F)F.O=C(O)C(F)(F)F,Percent Effect,"30.3 µM, […]",63.2%
O=C(O)C(F)(F)F.O=C(c1ccc[nH]1)N1CCC2(CCCN2Cc2cccnc2)CC1,Percent Effect,"30.3 µM, […]",12.17%
COCCN1C[C@@H]2[C@@H](OC)CCN(C(=O)Cc3ccccc3)[C@@H]2C1.O=C(O)C(F)(F)F,Percent Effect,"30.3 µM, […]",35.25%
COc1cc(C2SCC(=O)Nc3[nH]ncc32)cc2c1OCO2 (stereo not given),Percent Effect,"30.3 µM, […]",1.862%
COc1cc(C2SCC(=O)Nc3[nH]ncc32)cc(OC)c1OC (stereo not given),Percent Effect,"30.3 µM, […]",56.1%
COc1cc(C2SCC(=O)Nc3[nH]ncc32)c(OC)c2c1OCO2 (stereo not given),Percent Effect,"30.3 µM, […]",8.87%
O=C(N[C@@H]1CN[C@@H]2CCCO[C@@H]21)c1cscn1.O=C(O)C(F)(F)F,Percent Effect,"30.3 µM, […]",4.147%
Fc1cnc(N2CCO[C@H]3CN(CC4CCCCC4)C[C@H]32)nc1.O=C(O)C(F)(F)F,Percent Effect,"30.3 µM, […]",-16.59%
O=C(O)C(F)(F)F.O=C(O)C(F)(F)F.O=C(O)C(F)(F)F.c1ccc(CN2C[C@@H]3OCCN(c4ncccn4)[C@@H]3C2)nc1,Percent Effect,"30 µM, 30.03 µM",-0.09782%
O=C(O)C(F)(F)F.O=C(O)C(F)(F)F.O=C(O)C(F)(F)F.O=C1C[C@@H]2[C@H](CCN2Cc2ccccn2)N1Cc1ccncc1,Percent Effect,"30.3 µM, […]",27.44%
O=C(Cc1ccncc1)N1C[C@H]2CC[C@@H]1CN(Cc1cccnc1)C2,Percent Effect,"30.3 µM, […]",24.39%
Cc1nnc([C@H]2C[C@@H]3CCN(Cc4cc(C)on4)C[C@H]3O2)[nH]1,Percent Effect,"30.3 µM, […]",19.71%
CCOc1ccc(-c2cc(CCN)ccc2OC)cc1,Percent Effect,"30.3 µM, […]",-5.145%
O=C(NC1CCC1)[C@H]1C[C@H]2NCCO[C@@H]2C1,Percent Effect,"30.3 µM, […]",13.25%
